Test results from the antibiotic and cytotoxicity screens of Wong et al. (2023).
In all, about 39,000 compounds went through this assay and about 3,300 (8.5%) were called active. The entries come from a sample that favours actives as a whole.

tested on: HepG2; assay: cytotoxicity call (relative viability < 0.9); details: 10 µM

SMILES | cytotoxicity call
Cc1noc(C)c1NC(=O)N(C)C[C@H]1OCCCC[C@H](C)Oc2ccc(NS(=O)(=O)c3ccccc3)cc2C(=O)N([C@@H](C)CO)C[C@H]1C | inactive
NC(=O)c1cc(S(=O)(=O)N2CCOCC2)ccc1F | active
COc1ccc2c3c([nH]c2c1)[C@@H](CO)N(C[C@]13CCN(CC1)CC1CCCCC1)C(=O)Nc1cccc(c1)F | active
COc1ccc(NC(=O)N(C)C[C@@H]2Oc3c(NC(=O)c4cc(C)nn4C)cccc3C(=O)N([C@@H](C)CO)C[C@@H]2C)cc1 | inactive
C[C@@H]1CN([C@H](C)CO)C(=O)c2cc(NC(=O)Nc3ccccc3)ccc2O[C@H]1CN(C)Cc1ccc(Oc2ccccc2)cc1 | active
C[C@H](CO)N1C[C@H](C)[C@@H](CN(C)Cc2ccc(Oc3ccccc3)cc2)Oc2ccc(NC(=O)Nc3cccc4ccccc34)cc2C1=O | inactive
C[C@@H]1CN([C@H](C)CO)C(=O)c2cc(NC(=O)C3CCCCC3)ccc2O[C@H]1CN(C)Cc1ccc(C(F)(F)F)cc1 | inactive
COc1ccc(NC(=O)N(C)C[C@@H]2OCc3cnnn3CCCC(=O)N([C@H](C)CO)C[C@H]2C)c(OC)c1 | inactive
COc1cccc(NC(=O)N(C)C[C@H]2Oc3cc(C#CC4(O)CCCC4)ccc3S(=O)(=O)N([C@H](C)CO)C[C@H]2C)c1 | active
C[C@@H]1CN([C@H](C)CO)C(=O)Cc2cc(NC(=O)Nc3ccccc3)ccc2O[C@H]1CN(C)Cc1ccc(-c2ccccc2)cc1 | inactive
COc1cc(-c2cc(=O)c3c(s2)N(c2ccc(OC)c(OC)c2)[C@@H](c2ccc(O)c(OC)c2)CC3=O)ccc1O | inactive
Cc1ccc(S(=O)(=O)N(C)C[C@@H]2Oc3ncc(-c4ccncc4)cc3C(=O)N([C@H](C)CO)C[C@H]2C)cc1 | inactive
C[C@H]1CN([C@@H](C)CO)C(=O)c2ccccc2-c2ccccc2CO[C@@H]1CN(C)C(=O)Nc1ccccc1C(F)(F)F | inactive
CC(C)NC(=O)Nc1ccc2c(c1)CC(=O)N([C@@H](C)CO)C[C@H](C)[C@@H](CN(C)S(=O)(=O)c1ccc(Cl)cc1)O2 | inactive
C[C@@H]1CCCCO[C@H](CN(C)S(=O)(=O)c2ccc(F)cc2)[C@@H](C)CN([C@H](C)CO)C(=O)c2cc(NC(=O)c3ccccc3)ccc2O1 | inactive
C[C@@H]1CN([C@@H](C)CO)C(=O)Cc2cc(NS(=O)(=O)c3cn(C)cn3)ccc2O[C@@H]1CN(C)Cc1ccc(C(=O)O)cc1 | inactive
C[C@@H]1CN([C@H](C)CO)C(=O)c2cc(NS(=O)(=O)c3ccc(F)cc3)ccc2O[C@H]1CN(C)CC1CC1 | inactive
C[C@H](CO)N1C[C@H](C)[C@@H](CN(C)S(=O)(=O)c2ccc(Cl)cc2)Oc2ccc(NC(=O)C3CC3)cc2C1=O | inactive
C[C@H](CO)N1C[C@H](C)[C@@H](CN(C)C(=O)Nc2ccc3c(c2)OCO3)Oc2ccc(NC(=O)Nc3ccc(C(F)(F)F)cc3)cc2CC1=O | inactive
O=C(Cn1cc(COc2ccc(-n3cccc3)cc2)nn1)NS(=O)(=O)c1ccccc1C(F)(F)F | inactive
C/C=C/C(=O)N1CCC=CC1=O | inactive
Cc1ccc(S(=O)(=O)Nc2cccc3c2O[C@H](CN(C)S(=O)(=O)c2cccs2)[C@@H](C)CN([C@@H](C)CO)C3=O)cc1 | inactive

SMILES | cytotoxicity call
C[C@@H]1CCCCO[C@@H](CN(C)Cc2ccc3c(c2)OCO3)[C@H](C)CN([C@H](C)CO)C(=O)c2cc(NC(=O)CCC(F)(F)F)ccc2O1 | inactive
COc1ccc(CN(C)C[C@H]2OCCCC[C@H](C)Oc3ccc(NC(=O)CCC(F)(F)F)cc3C(=O)N([C@@H](C)CO)C[C@H]2C)cc1 | inactive
COCC(=O)Nc1ccc2c(c1)C(=O)N(C)C[C@H](OC)[C@H](C)CN(Cc1cccc(F)c1)[C@H](C)CO2 | inactive
C[C@@H]1CN([C@H](C)CO)C(=O)Cc2cc(NS(=O)(=O)c3ccc(F)cc3)ccc2O[C@H]1CN(C)S(=O)(=O)c1ccc(F)cc1 | inactive
N[C@@H](CC(=O)Nc1ccc(Cl)cc1)C(=O)O | inactive
C[C@H](CO)N1C[C@H](C)[C@@H](CN(C)CC2CCCCC2)OCCCC[C@H](C)Oc2ccc(NC(=O)Nc3ccc4c(c3)OCO4)cc2C1=O | inactive
C=C[C@H]1[C@H](O[C@H]2O[C@@H](CO)[C@@H](O)[C@@H](O)[C@@H]2O)OC=C(C(=O)OC)[C@H]1CCOC(=O)c1cc(O)c(O)c(O)c1 | inactive
C[C@H](CO)N1C[C@H](C)[C@@H](CN(C)S(=O)(=O)c2ccccc2)OCCCC[C@H](C)Oc2ccc(NC(=O)NC3CCCCC3)cc2C1=O | inactive
COc1ccc(CN(C)C[C@@H]2Oc3ccc(NC(=O)Nc4cccc5ccccc45)cc3C(=O)N([C@H](C)CO)C[C@@H]2C)cc1 | inactive
C[C@H](CO)N1C[C@H](C)[C@H](CN(C)Cc2ccncc2)Oc2c(NC(=O)c3cnccn3)cccc2C1=O | inactive
C[C@H]1Cc2cc(S(=O)(=O)N(C)CC(=O)N3CCOCC3)ccc2N1C(=O)C1CC1 | inactive
COc1ccccc1CN1C(=O)c2ccccc2[C@@]2(Cc3ccccc3N(C3CC3)C2=O)[C@@H]1c1ccc(CO)cc1 | inactive
C[C@H](CO)N1C[C@H](C)[C@@H](CN(C)S(=O)(=O)c2cccc(F)c2)Oc2ncc(Br)cc2C1=O | inactive
c1ccc(NC2CCCCC2)nc1 | inactive
C[C@H](CO)N1C[C@H](C)[C@H](CN(C)Cc2ccc3c(c2)OCO3)Oc2c(NS(=O)(=O)c3cn(C)cn3)cccc2C1=O | inactive
C[C@@H](O)[C@H](N)C(=O)N[C@@H](CCCCN)C(=O)N1CCC[C@H]1C(=O)N[C@@H](CCCNC(=N)N)C(=O)O | inactive
Cc1cnc(Nc2ccc(F)cc2Cl)nc1-c1c[nH]c(C(=O)N[C@H](CO)c2cccc(Cl)c2)c1 | active
C[C@@H]1CN([C@@H](C)CO)C(=O)c2cccc(NC(=O)Nc3ccc(C(F)(F)F)cc3)c2O[C@@H]1CN(C)Cc1ccc(C(=O)Nc2ccccc2N)cc1 | active
Cc1noc(C)c1S(=O)(=O)Nc1cccc2c1O[C@H](CN(C)C(=O)NC1CCCCC1)[C@H](C)CN([C@H](C)CO)C2=O | inactive
O=C(C[C@@H]1C/C=C/C[C@H](Cc2ccccc2)C(=O)N[C@H](c2ccccc2)COC1=O)NCc1ccc(Cl)cc1 | active
Cc1ccc(S(=O)(=O)Nc2ccc3c(c2)C(=O)N([C@H](C)CO)C[C@H](C)[C@@H](CN(C)Cc2ccc(-c4ccccc4)cc2)O3)cc1 | inactive
CCCNC(=O)N1C[C@@H](O)COC[C@H]2O[C@@H](CC(=O)NCCCN3CCOCC3)CC[C@@H]21 | inactive

SMILES | cytotoxicity call
CCC1=NCCO1 | inactive
C[C@H]1CN([C@@H](C)CO)S(=O)(=O)c2ccc(-c3ccc(C(=O)N(C)C)cc3)cc2O[C@@H]1CN(C)C(=O)C1CCC1 | inactive
O=C(C[C@H]1C[C@H]2c3cc(NS(=O)(=O)c4ccc(F)cc4)ccc3O[C@H]2[C@H](CO)O1)NCc1cccc(F)c1 | inactive
O=C1O[C@H](c2ccccc2)[C@H](c2ccccc2)N2[C@H]1[C@@H](C(=O)O)[C@]1(C(=O)Nc3ccc(C#CC4=CCCCC4)cc31)[C@H]2C1CCCCC1 | active
C[C@@H]1CN([C@H](C)CO)C(=O)c2cc(NC(=O)Cc3ccccc3)ccc2O[C@H]1CN(C)Cc1ccc(-c2ccccc2)cc1 | active
C[C@H]1CN([C@@H](C)CO)C(=O)c2cc(C#CC3(O)CCCC3)cnc2O[C@@H]1CN(C)S(=O)(=O)c1ccccc1 | inactive
CCCCOC(=O)c1ccc(O)cc1 | inactive
COc1cc2nc(N(C)CCCNC(=O)C3CCCO3)nc(N)c2cc1OC.Cl (centres undefined) | inactive
Cc1c(C(=O)Nc2ccc(Oc3ccnc4cc(OCC(C)(C)O)ccc34)c(F)c2)c(=O)n(-c2ccccc2)n1C | inactive
C[C@H](CO)N1C[C@H](C)[C@H](CN(C)Cc2ccc(C(=O)Nc3ccccc3N)cc2)OCCCC[C@H](C)Oc2ccc(N(C)C)cc2C1=O | inactive
C[C@@H]1CN([C@@H](C)CO)C(=O)c2cc(NC(=O)Nc3cccc4ccccc34)ccc2O[C@H]1CN(C)Cc1ccc(Cl)c(Cl)c1 | inactive
COc1ccc(NC(=O)Nc2ccc3c(c2)C(=O)N([C@H](C)CO)C[C@@H](C)[C@H](CN(C)C(=O)Nc2ccccc2)OCCCC[C@@H](C)O3)cc1 | inactive
COS(=O)(=O)[O-].COc1cc(N)cn[n+]1-c1ccccc1 | active
COc1cccc(NC(=O)N(C)C[C@@H]2Oc3cc(C#Cc4ccncc4)ccc3S(=O)(=O)N([C@@H](C)CO)C[C@H]2C)c1 | active
Cc1ccc(S(=O)(=O)N(C)C[C@@H]2Oc3ncc(C#Cc4ccc(F)cc4)cc3C(=O)N([C@H](C)CO)C[C@@H]2C)cc1 | inactive
C[C@H](CO)N1C[C@H](C)[C@@H](CN(C)Cc2ccc(C(=O)Nc3ccccc3N)cc2)Oc2ccc(NC(=O)Nc3ccc(C(F)(F)F)cc3)cc2C1=O | inactive
C[C@H]1CCCCO[C@@H](CN(C)C(=O)NC2CCCCC2)[C@@H](C)CN([C@@H](C)CO)C(=O)c2cc(NS(=O)(=O)c3cccs3)ccc2O1 | inactive
C[C@@H]1CCCCO[C@@H](CN(C)Cc2ccc3c(c2)OCO3)[C@@H](C)CN([C@H](C)CO)C(=O)c2cc(NC(=O)Nc3ccc(C(F)(F)F)cc3)ccc2O1 | active
NCc1ccc(C(=O)N2CCCCC2)cc1 | inactive
C[C@@H]1CN([C@@H](C)CO)C(=O)c2cc(NC(=O)CCCN(C)C)ccc2O[C@@H]1CN(C)Cc1ccncc1 | inactive
